This is an account of results in ChEMBL document CHEMBL3988442, “University of Dundee, Small-Polar-MMV Screening Library” (2021).

Molecules are shown by their SMILES. The whole screen tested about 48,000 compounds, of which about 13,000 (27%) showed an effect of 50% or more. This is one part of the list.

This assay has as its system Wolbachia pipientis. Put plainly: Anti-Wolbachia Cell-Based Screen. The assay is classed as functional. Also on record: scale not given: in the data most compounds retested in dose-response had high values. The settings on record: 5 µM.
Turning to `O=C(O)[C@@H]1CN(C2CCCCC2)C[C@H]1C1CC1`, the “Percent Effect” value was 8.818%. Under `CCOc1ccc(C(=O)Nc2c(C)nc3scc(C)n3c2=O)cc1` stands -3.66%; under `Cc1cccc(NC(=O)[C@@H]2CCCN2CC(=O)N2CCCCCC2)n1`, 2.208%. The result for `CCCNC(=O)C(C)Oc1ccccc1` (stereo not given) reads 7.787%. For `CN(C)S(=O)(=O)c1ccc(CN2CCCC2CO)o1` (stereo not given), the “Percent Effect” value is on record as -8.26%. As to `Cc1nc(CCN)cc(N2CCC(O)(c3ccccc3)C2)n1` (stereo not given), the “Percent Effect” value worked out at -17.84%. In the case of `Cc1cccc(C(=O)N2CCCn3c(CN4CCCCC4)nnc3C2)c1`, the “Percent Effect” value was -5.352%. For `CCN1CCN(S(=O)(=O)c2cc(Cl)c(Cl)cc2C)CC1`, the “Percent Effect” value is 4.693%.

`CNC(=O)C1(c2cnccn2)CCCN1C(=O)c1cccc(F)c1` (stereo not given): the “Percent Effect” value is listed as 96.69%. Turning to `CC(c1nc(C2CC2)no1)N1CCN(CCOCC(F)(F)F)CC1` (stereo not given), the “Percent Effect” value is listed as 15.62%. Consider `O=C(c1cc(C2CCCCN2CCO)n[nH]1)N1CCOCC1.O=CO` (stereo not given), for which the “Percent Effect” value came to 127.4%. With `COc1ccccc1-c1noc(CNc2ccc(F)cc2OCCO)n1`, the “Percent Effect” value is reported as 0.4936%. Take `COCC1c2nnn(CC3CC3)c2CCN1C(=O)c1cc(C)[nH]c1C` (stereo not given): the “Percent Effect” value was -16.52%. Consider `COc1ccc2[nH]c(=O)c(CN(C)CCN3CCCC3)cc2c1`, for which the “Percent Effect” value was -6.943%. For the molecule `Cc1cc(Cn2cc(C#N)c(=O)c3ccccc32)no1`, the “Percent Effect” value is 6.304%. Under `O=C(c1ccn(-c2cccc(F)c2)n1)N1CCN(CCO)CC1` stands -27.1%; under `COc1ccc(CN(C)C(=O)NCc2c(C)cc(C)[nH]c2=O)cc1`, -0.4347%; under `COc1ccc(NC(=O)Nc2cnc(N3CCN(C)CC3)nc2)cc1Cl`, 89.39%.

For `Cc1ncsc1C(=O)Nc1ccccn1`, the “Percent Effect” value is 113.7%. Under `Cc1cnn(CC2CN(Cc3nc(C)c4ccccc4n3)CCO2)c1` (stereo not given) stands 114.4%; under `O=C(C1CCOCC1)N1CCO[C@H]2[C@@H](OCc3ccncc3)CC[C@@H]21`, -9.852%; under `Cc1nc(CCN(C)C(=O)C2COc3ccccc3C2)no1` (stereo not given), -0.4164%. For the molecule `Cc1noc(C)c1CS(=O)(=O)CC(=O)NCCc1cccs1`, the “Percent Effect” value is 0.1957%.

In the case of `CN(C)CC1(O)CCN(S(=O)(=O)c2ccc(F)c(F)c2)C1` (stereo not given), the “Percent Effect” value is -14.25%. Take `CC(C)CN1CCN(S(=O)(=O)c2cn(C)cn2)[C@H]2CS(=O)(=O)C[C@H]21`: the “Percent Effect” value is -0.9827%.

`CC(C(=O)NCC1(c2c(F)cccc2F)CCCC1)S(C)(=O)=O` (stereo not given): the “Percent Effect” value is reported as 26.11%. Turning to `COc1cccc(CC(=O)NCC(Cc2ccc(F)cc2)C(N)=O)c1` (stereo not given), the “Percent Effect” value is 112.8%. For `CN(C)C(=O)c1n[nH]c2c1CN(CC1CCC1)C2.O=C(O)C(F)(F)F.O=C(O)C(F)(F)F`, the “Percent Effect” value was 93.12%.

`Cc1cccc(N2CC3(CCN(S(=O)(=O)c4ccccc4)C3)CC2=O)c1` (stereo not given): the “Percent Effect” value is -6.441%.

As for `CCNC(=O)N1CCC(c2ccccc2)C1` (stereo not given), the “Percent Effect” value stood at 124.1%.

On to `Cc1nn(C)c2c(N(C)Cc3ccco3)nc(C3CC3)nc12`, for which the “Percent Effect” value was determined as 91.93%. Consider `Cc1noc(C)c1CN1CC[C@H]2OCC[C@@H](C(=O)NCC3CC3)[C@H]2C1.O=C(O)C(F)(F)F`, for which the “Percent Effect” value is recorded as -0.6103%.

Turning to `CCNC(=O)C1(Cc2cc(-c3ccc(C)cc3)no2)CCCN(C)C1` (stereo not given), the “Percent Effect” value is 151.7%. Consider `Cc1ccncc1C(=O)N1CC[C@@]2(O)CCN(C3CCCCC3)C[C@H]2C1`, for which the “Percent Effect” value is -0.1912%. As for `CS(=O)(=O)NCCn1ccc(-c2cccs2)n1`, the “Percent Effect” value is given as -6.394%.

Turning to `Cc1cnn(CC2CCN(CC(O)CN3CCC(C)CC3)CC2)c1` (stereo not given), the “Percent Effect” value is recorded as 0.7757%. As for `c1cnc(CC2CCN(c3cnccn3)CC2)cn1`, the “Percent Effect” value was 139.5%. For the molecule `O=S(=O)(NCc1ccccc1Cn1cncn1)C1CCCC1`, the “Percent Effect” value was 4.456%.

With `O=C(c1ccccc1)C1CCN(Cc2cc3c(cc2O)CCC3)CC1`, the “Percent Effect” value was -3.001%.

Consider `N#Cc1cccnc1N1CCCC(CO)(Cc2ccc(F)cc2)C1` (stereo not given), for which the “Percent Effect” value came out at -22.45%. Under `CC(O)CN1CCC(CN(C)Cc2ccc(C(N)=O)cc2)CC1` (stereo not given) stands 3.378%; under `Cc1ncsc1CNc1ccn(Cc2ccccc2)n1`, -3.966%; under `CC(C)SCC(=O)N1Cc2cnc(-c3ccccc3)nc2C1`, 3.989%. Regarding `CCCN(CC)C(=O)c1cc2c(c3ccccc3n2C)n1C(=O)N(C)C`, the “Percent Effect” value is listed as -10.54%.

On to `CCOC(=O)NC(CNC(=O)c1cccc(C)n1)CC(C)C` (stereo not given), for which the “Percent Effect” value was -0.9976%.

As for `Cc1noc(C2CCN(C(=O)c3ccc(N(C)C)nc3)CC2)n1`, the “Percent Effect” value is listed as -12.04%. Consider `CN(C)C(CNC(=O)c1ncoc1-c1ccccc1)c1ccsc1` (stereo not given), for which the “Percent Effect” value is -4.122%.

Regarding `COCCO[C@@H]1CCN(Cc2csc(C)n2)[C@H]1Cc1ccccc1.O=C(O)C(F)(F)F`, the “Percent Effect” value is reported as -4.722%. As for `COc1cccc(CC(=O)N2CC[C@@H](OC)[C@@H]2Cc2cccnc2)c1.O=C(O)C(F)(F)F`, the “Percent Effect” value amounted to 137.5%. The result for `CNC(=O)CN1CCC(NC(=O)N(C)Cc2cc(C)on2)CC1` reads 7.433%; that for `CN(C)[C@@H]1CCN(C(=O)c2ccco2)[C@H]1Cc1cnn(C)c1.O=C(O)C(F)(F)F`, -8.002%; that for `Cc1nc(CNC(=O)CC2C(=O)NCCN2Cc2ccccc2C)n[nH]1` (stereo not given), 4.07%. `CCS(=O)(=O)N1CCCC2(CCCN2C(=O)c2cscn2)C1` (stereo not given): the “Percent Effect” value is reported as -8.968%.

On to `Cc1noc(C2CCCN(C(=O)c3cccc(Cl)c3)C2)n1` (stereo not given), for which the “Percent Effect” value stood at -10.95%. With `Cc1cc(C(=O)N2CCC(O)(Cn3ccc4ccncc43)CC2)on1`, the “Percent Effect” value is on record as 111.8%. `CC(C)(C)Oc1ccc(C(=O)N2CCOCC2c2ncon2)cc1` (stereo not given): the “Percent Effect” value is recorded as 0.1698%. In the case of `CC(C)(C)C(=O)NCCC(=O)NS(=O)(=O)c1ccc2c(c1)OCCO2`, the “Percent Effect” value was -7.979%. Consider `CCN(C)C(=O)c1cc(-c2cn(C(C)C)cn2)n2ccccc12`, for which the “Percent Effect” value is on record as 4.681%. Under `CCCn1cnnc1CNC(=O)CC1C(=O)NCCN1C(C)C` (stereo not given) stands -4.75%; under `CC(C)c1ncc(C(=O)N(C)c2ccc(Br)cn2)s1`, 0.7212%; under `CC(=O)N1CCN(Cc2ccc(OCc3nccn3C)cc2)CC1`, 94.07%. Under `Cc1cc(C(=O)NCC(C)N2CCc3ccccc32)on1` (stereo not given) stands 128.5%; under `CN1CCN(CCn2cnc3c(F)cccc3c2=O)CC1`, 0.6334%; under `CNc1cc(N2CCCC2CNCc2ccccn2)ncn1` (stereo not given), -5.969%.

On to `CSCC[C@@H](CO)Nc1ccc(-c2nc(C3CC3)no2)cn1`, for which the “Percent Effect” value was -21.62%. The result for `Cc1ccc2c(c1)CN(C(=O)c1ccccc1F)C(CN(C)C)CO2.Cl` (stereo not given) reads -8.172%. `Cc1nn(C)c2ncc(S(=O)(=O)N3CCCC(C)CC3)cc12` (stereo not given): the “Percent Effect” value came to -7.374%.

With `CN1C(=O)C[C@@H]2[C@@H]1CCN2S(=O)(=O)Cc1ccccc1`, the “Percent Effect” value is reported as -5.88%. Under `Cc1cccnc1CN1CCOC(Cc2cccc3ccccc23)C1` (stereo not given) stands -2.143%; under `Cn1cc(Cl)c(CN2CCn3nc(C(=O)N4CCCC4)cc3C2)n1`, -5.174%. The result for `CCN1CCn2nc(CCC(=O)N3CCCC3)cc2C1` reads 0.2115%; that for `O=C(NCc1cc2n(n1)CCCN(Cc1ccc(CO)o1)C2)C1CCC1`, -16.23%; that for `COc1ccc(-c2nc(C(=O)NCC3CCOC3)cs2)cc1OC` (stereo not given), 119.6%.

`CCOC(=O)CN1C(=O)CN(S(C)(=O)=O)CCC(OC)c2ccccc21` (stereo not given): the “Percent Effect” value came to 83.87%. `O=C(NCC1(Sc2ccccc2)CC1)c1cc[nH]n1`: the “Percent Effect” value came out at 109.2%.

For the molecule `Cc1nc(N2CCCC2)nc(C)c1NC(=O)c1ccco1`, the “Percent Effect” value is 8.53%.

As to `O=C1C(Nc2ccc3nccnc3n2)CCN1c1ccccc1F` (stereo not given), the “Percent Effect” value is on record as -13.15%. For the molecule `CCC(=O)N1CCC2(CC1)COc1ccccc1S(=O)(=O)N(C)C2`, the “Percent Effect” value is listed as 3.45%. Under `CCOCCC(=O)N1Cc2cnc(-c3ccccc3)nc2C1` stands -9.321%; under `Cc1ccc(CN2CCN(c3ncccc3Cl)CC2CCO)cc1` (stereo not given), -15.14%; under `CCc1ncc(C(=O)N2CCCC2Cn2cccn2)s1` (stereo not given), 101.3%. Under `c1nc2c(c(NC3COC4(CCCC4)C3)n1)CCNCC2` (stereo not given) stands 100.1%; under `Cc1occc1C(=O)N1CCCn2cnc(CN3CCCC3=O)c2C1`, 99.06%; under `COC(=O)C1CCCN1C(=O)c1cc(CC(C)C)no1` (stereo not given), -6%. Turning to `O=C(NCc1ccco1)[C@@]12CCO[C@@H]1CCN(C1CCC1)C2.O=C(O)C(F)(F)F`, the “Percent Effect” value is -7.517%.

`Cc1ncnc2c1CCN(Cc1cccs1)CC2.O=C(O)C(F)(F)F`: the “Percent Effect” value amounted to -21.74%.

For `Cc1cc(CN(CC(N)=O)CC(C)C)no1`, the “Percent Effect” value came to -21.97%. The result for `CCOC(=O)CN1CCC(NC(=O)OC(C)(C)C)CC1` reads -0.4465%; that for `CCSCCNC(=O)c1cnc(-c2ccccc2)nc1O`, -4.027%.

For `CC(=O)c1ccc(S(=O)(=O)N2CCC(c3n[nH]c(C)n3)CC2)cc1`, the “Percent Effect” value is reported as 9.052%.

In the case of `COc1ccsc1C(=O)N1CCCC1c1c(C)nn(C)c1OC` (stereo not given), the “Percent Effect” value was -20.58%. Under `CCc1csc(C2CCCN(C(=O)c3ccccn3)C2)n1` (stereo not given) stands 106.7%; under `CC(C)Cn1cnnc1C1CCCN1C(=O)c1ccc(F)cc1F` (stereo not given), -3.293%; under `CO[C@H]1CN(Cc2ccc(F)c(F)c2)C[C@@]12CCCO2`, 125.7%. In the case of `CNc1cc2c(nn1)CCN(C(=O)c1ccc(-n3cccn3)nc1)C2`, the “Percent Effect” value was 108.2%.

On to `CCN(CCn1cccn1)Cc1nc(-c2cccc(C)c2)oc1C`, for which the “Percent Effect” value worked out at -6.378%. On to `CN1CC(C(=O)NCCc2ccc3c(c2)OCO3)CC1=O` (stereo not given), for which the “Percent Effect” value is given as 94.15%.

On to `COc1ccc(CN2CCO[C@H]3[C@H](OCc4ccncc4)CC[C@@H]32)cc1.O=C(O)C(F)(F)F.O=C(O)C(F)(F)F`, for which the “Percent Effect” value stood at 132.4%. As to `Cc1ccc(S(=O)(=O)N2CCN(CCCO)CC2)s1`, the “Percent Effect” value is reported as 107%. The result for `CC(NC(N)=O)C(=O)Nc1ccc(OCc2cccc(F)c2)c(F)c1` (stereo not given) reads -7.991%. Under `COC(=O)c1oc(CNC(C)(C)c2ccc3c(c2)OCO3)cc1C` stands -12.91%; under `Cc1cc(C(=O)N[C@H]2CN(CCO)C[C@@H]2C2CC2)sc1C`, -4.663%. Consider `O=C(NC1CCCc2c1[nH]c1ccc(F)cc21)c1n[nH]c2c1CCCC2` (stereo not given), for which the “Percent Effect” value is 120.6%. In the case of `c1cc(-c2cnc(C3CCNCC3)cn2)n[nH]1`, the “Percent Effect” value was determined as 125.1%.

Take `Cc1csc(CN2C[C@@H]3CN(CC4CCOCC4)CCO[C@@H]3C2)n1`: the “Percent Effect” value is listed as -2.484%.
